In paper PMC12864922, “TDP-43 directly inhibits mRNA accumulation in neurites through modulation of mRNA stability”:
Over roughly 9,900 sequences, “r (bound/input frequency ratio)” has its median near 0.7; the highest 2% begin near 6.5. The full list was thinned out, with the highest values kept by preference.

B1: ENSMUSG00000058297.2|Spock2|239:243;247:260 (ssRNA)
RNA: GGGAGUUCUACAGUCCGACGAUCGCUUCGAUAUCCGCAUGCUAUGAGGAAGAAAAGGAGACAGAAGAGGCAGGGGAGGAGGCCGAGGAGGAGGAGGGUGAGGCGGGUGAGGCAGAUGAUGGAGGCUACAUCUGGUAGAUAGCCCUCGACGGCCUCGGCAGGCCAGGGUGCCGACGGCCAGAAAGACAGGCCAGAAGAGACCUGGACAACAGCAGGCAACUUAGCAAAUGGAUCCGGAAGUCAGUGCGGAGGACCCUGGCUCCAGUGGGGGAGGACUGGGGACACACGCUACACACAUACACACCUCUUGCGGUCGCACUAGUGUGGAAUUCUCGGGUGUCAAGG
B2: ENSMUSG00000058297.11|Spock2 (ssRNA)
RNA: GGGAGUUCUACAGUCCGACGAUCGCUUCGAUAUCCGCAUGCUAUGAGGCGGGUGAGGCAGAUGAUGGAGGCUACAUCUGGUAGAUAGCCCUCGACGGCCUCGGCAGGCCAGGGUGCCGACGGCCAGAAAGACAGGCCAGAAGAGACCUGGACAACAGCAGGCAACUUAGCAAAUGGAUCCGGAAGUCAGUGCGGAGGACCCUGGCUCCAGUGGGGGAGGACUGGGGAGUGUGGCUUGUGUGUAUGUGUGAUAUGAGAUGUGUGUGUAUGAUGUGAGAUGUGAGUGUGUGAUGUGAGAUGUGUGCUCUUGCGGUCGCACUAGUGUGGAAUUCUCGGGUGUCAAGG
B3: ENSMUSG00000058297.15|Spock2 (ssRNA)
RNA: GGGAGUUCUACAGUCCGACGAUCGCUUCGAUAUCCGCAUGCUAAGGCUACAUCUGGUAGAUAGCCCUCGACGGCCUCGGCAGGCCAGGGUGCCGACGGCCAGAAAGACAGGCCAGAAGAGACCUGGACAACAGCAGGCAACUUAGCAAAUGGAUCCGGAAGUCAGUGCGGAGGACCCUGGCUCCAGUGGGGGAGGACUGGGGAGUGUGGCUUGUGUGUAUGUGUGAUAUGAGAUGUGUGUGUAUGAUGUGAGAUGUGAGUGUGUGAUGUGAGAUGUGUGUAUGUGAGAUGUGUGUGUGUGUGUCUCUUGCGGUCGCACUAGUGUGGAAUUCUCGGGUGUCAAGG
B4: ENSMUSG00000058297.16|Spock2 (ssRNA)
RNA: GGGAGUUCUACAGUCCGACGAUCGCUUCGAUAUCCGCAUGCUACAUCUGGUAGAUAGCCCUCGACGGCCUCGGCAGGCCAGGGUGCCGACGGCCAGAAAGACAGGCCAGAAGAGACCUGGACAACAGCAGGCAACUUAGCAAAUGGAUCCGGAAGUCAGUGCGGAGGACCCUGGCUCCAGUGGGGGAGGACUGGGGAGUGUGGCUUGUGUGUAUGUGUGAUAUGAGAUGUGUGUGUAUGAUGUGAGAUGUGAGUGUGUGAUGUGAGAUGUGUGUAUGUGAGAUGUGUGUGUGUGUGUGUGUGUCUCUUGCGGUCGCACUAGUGUGGAAUUCUCGGGUGUCAAGG
B5: ENSMUSG00000058297.14|Spock2|167:171;175:188;197:208;222:228;237:246;252:260 (ssRNA)
RNA: GGGAGUUCUACAGUCCGACGAUCGCUUCGAUAUCCGCAUGCUAUGAUGGAGGCUACAUCUGGUAGAUAGCCCUCGACGGCCUCGGCAGGCCAGGGUGCCGACGGCCAGAAAGACAGGCCAGAAGAGACCUGGACAACAGCAGGCAACUUAGCAAAUGGAUCCGGAAGUCAGUGCGGAGGACCCUGGCUCCAGUGGGGGAGGACUGGGGACACACGCUACACACAUACACACAUAUGAGAACACACACAUACAUGUGAGAUGUGACACACACAUGUGAGAACACACAUACUGAGAACACACACACUCUUGCGGUCGCACUAGUGUGGAAUUCUCGGGUGUCAAGG
B6: ENSMUSG00000058297.16|Spock2|155:159;163:176;185:196;210:216;225:234;240:260 (ssRNA)
RNA: GGGAGUUCUACAGUCCGACGAUCGCUUCGAUAUCCGCAUGCUACAUCUGGUAGAUAGCCCUCGACGGCCUCGGCAGGCCAGGGUGCCGACGGCCAGAAAGACAGGCCAGAAGAGACCUGGACAACAGCAGGCAACUUAGCAAAUGGAUCCGGAAGUCAGUGCGGAGGACCCUGGCUCCAGUGGGGGAGGACUGGGGACACACGCUACACACAUACACACAUAUGAGAACACACACAUACAUGUGAGAUGUGACACACACAUGUGAGAACACACAUACUGAGAACACACACACACACACACACACUCUUGCGGUCGCACUAGUGUGGAAUUCUCGGGUGUCAAGG
B7: ENSMUSG00000058297.11|Spock2|185:189;193:206;215:226;240:246;255:260 (ssRNA)
RNA: GGGAGUUCUACAGUCCGACGAUCGCUUCGAUAUCCGCAUGCUAUGAGGCGGGUGAGGCAGAUGAUGGAGGCUACAUCUGGUAGAUAGCCCUCGACGGCCUCGGCAGGCCAGGGUGCCGACGGCCAGAAAGACAGGCCAGAAGAGACCUGGACAACAGCAGGCAACUUAGCAAAUGGAUCCGGAAGUCAGUGCGGAGGACCCUGGCUCCAGUGGGGGAGGACUGGGGACACACGCUACACACAUACACACAUAUGAGAACACACACAUACAUGUGAGAUGUGACACACACAUGUGAGAACACACCUCUUGCGGUCGCACUAGUGUGGAAUUCUCGGGUGUCAAGG
B8: ENSMUSG00000058297.15|Spock2|161:165;169:182;191:202;216:222;231:240;246:260 (ssRNA)
RNA: GGGAGUUCUACAGUCCGACGAUCGCUUCGAUAUCCGCAUGCUAAGGCUACAUCUGGUAGAUAGCCCUCGACGGCCUCGGCAGGCCAGGGUGCCGACGGCCAGAAAGACAGGCCAGAAGAGACCUGGACAACAGCAGGCAACUUAGCAAAUGGAUCCGGAAGUCAGUGCGGAGGACCCUGGCUCCAGUGGGGGAGGACUGGGGACACACGCUACACACAUACACACAUAUGAGAACACACACAUACAUGUGAGAUGUGACACACACAUGUGAGAACACACAUACUGAGAACACACACACACACACUCUUGCGGUCGCACUAGUGUGGAAUUCUCGGGUGUCAAGG
B9: ENSMUSG00000058297.14|Spock2 (ssRNA)
RNA: GGGAGUUCUACAGUCCGACGAUCGCUUCGAUAUCCGCAUGCUAUGAUGGAGGCUACAUCUGGUAGAUAGCCCUCGACGGCCUCGGCAGGCCAGGGUGCCGACGGCCAGAAAGACAGGCCAGAAGAGACCUGGACAACAGCAGGCAACUUAGCAAAUGGAUCCGGAAGUCAGUGCGGAGGACCCUGGCUCCAGUGGGGGAGGACUGGGGAGUGUGGCUUGUGUGUAUGUGUGAUAUGAGAUGUGUGUGUAUGAUGUGAGAUGUGAGUGUGUGAUGUGAGAUGUGUGUAUGUGAGAUGUGUGUGUCUCUUGCGGUCGCACUAGUGUGGAAUUCUCGGGUGUCAAGG

target: TDP-43 (Homo sapiens, UniProt Q13148 1-414); experiment: RNA Bind-n-Seq with designed 260-mer pool; 25 mM Tris-HCl, 150 mM KCl, 3 mM MgCl2, BSA (printed 500 mg/mL), 20 units/mL SUPERase IN; pH not stated; 500 nM RNA pool, 1 h, 4 C; TDP-43 5, 50, 500 nM; high values mean tight binding; conditions: protein: recombinant; tags: SBP (GST cleaved off with PreScission; pGEX-GST-SBP)
Sequence (Q13148 whole entry): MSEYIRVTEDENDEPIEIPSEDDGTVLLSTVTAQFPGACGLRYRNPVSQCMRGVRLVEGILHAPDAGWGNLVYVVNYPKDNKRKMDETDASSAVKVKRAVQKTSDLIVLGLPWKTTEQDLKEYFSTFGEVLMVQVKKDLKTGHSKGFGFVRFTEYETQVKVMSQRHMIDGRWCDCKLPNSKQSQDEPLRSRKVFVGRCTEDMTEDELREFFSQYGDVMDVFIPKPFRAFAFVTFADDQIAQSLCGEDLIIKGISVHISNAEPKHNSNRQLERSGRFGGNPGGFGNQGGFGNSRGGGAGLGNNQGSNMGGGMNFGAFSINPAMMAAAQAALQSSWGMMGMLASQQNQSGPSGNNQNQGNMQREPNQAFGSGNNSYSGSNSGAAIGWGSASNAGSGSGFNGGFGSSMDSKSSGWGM
Outline: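 The incubation lasted 1 h at 4 °C and used 500 nM of an in vitro-transcribed 260-nt 3′ UTR oligo pool with recombinant SBP-tagged TDP-43 at 5, 50 or 500 nM immobilized on streptavidin beads. It took place in 25 mM Tris-HCl, 150 mM KCl, 3 mM MgCl2, BSA and SUPERase IN. Bound RNA was washed, eluted with biotin, converted to cDNA, PCR-amplified and sequenced to give R, each oligo's normalized abundance in the bound sample divided by that in input. Two independent protein batches provided the duplicates.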

Binder	binding signal
B1	2.26 R (bound/input frequency ratio)
B2	8.12 R (bound/input frequency ratio)
B3	7.97 R (bound/input frequency ratio)
B4	7.85 R (bound/input frequency ratio)
B5	1.95 R (bound/input frequency ratio)
B6	2.54 R (bound/input frequency ratio)
B7	2.53 R (bound/input frequency ratio)
B8	2.53 R (bound/input frequency ratio)
B9	8.13 R (bound/input frequency ratio)
